Assay results from PubChem BioAssay AID565 (University of Pittsburgh Molecular Library Screening Center, 2006).
The campaign covered roughly 65,000 compounds. About 1,200 (1.8%) were called active. The sample as a whole holds a higher share of actives than the screen did. Unmarked numbers belong to inactive results. No stated cut-off is given here; in the data, active means inhibition above about 50%; inactive means the rest.

These compounds were tested against Gag-Pol polyprotein (Human immunodeficiency virus type 1 group M subtype B (isolate HXB2)) (UniProt P04585) (assay: HIV-1 RT RNase H inhibitors, primary screen, biochemical, fluorescence (AID 565)). Details: RT-RNase H RNA/DNA duplex cleavage, at 10 µM, stronger effect = higher value.
Work on `Cc1cc(C)n(C(=O)c2ccc(S(=O)(=O)N3CCCC3)cc2)n1` yielded an inhibition of -7.85%.
For `N#CC(=C1SC=CS1)c1nc(-c2ccccc2)cs1`, the inhibition was 55.1% (active).
`COc1ccc(CN2C(=O)CN=C2Nc2ccc(C)cc2C)cc1` showed an inhibition of -7.04%.
`c1cnn(-c2cc(N3CCOCC3)ncn2)c1` gave an inhibition of -2.75%.
For `COc1ccccc1Cn1c(=S)[nH]c2cc(C(=O)N3CCN(C)CC3)ccc2c1=O`, the inhibition was -5.95%.
For `COc1cc(C(=O)Nc2oc(-c3ccccc3)c(-c3ccccc3)c2C#N)cc(OC)c1OC`, the inhibition was 80% (active).
With `O=C(Nc1nc(-c2ccncc2)cs1)C1COc2ccccc2O1` (configuration not stated) the inhibition was 83.8% (active).
`Cc1ccc(Cn2nnc3c(=O)n(CC(=O)N4CCCCC4)cnc32)cc1` gave an inhibition of -6.24%.
For `N#C/C(=C1\CCCN1)c1nc(-c2ccccc2)cs1`, the inhibition was -34%.
`CCS(=O)(=O)N1CCCC(C(=O)NCc2ccc(C)cc2)C1` (configuration not stated) gave an inhibition of -25.4%.
Work on `Cc1ccc(C(=O)CSc2nnc(Cn3nnc4ccccc43)n2C)cc1` yielded an inhibition of -1.04%.
`Cn1c(=O)[nH]c(=O)c2c1nc(N1CCCCCC1)n2CC(=O)c1ccccc1` was tested, and the inhibition was 1.85%.
`COC(=O)c1sc(=S)n(-c2ccccc2)c1N` was tested, and the inhibition was 88.6% (active).
In the case of `Cc1ccc(S(=O)(=O)Cn2nnnc2CN2CCN(Cc3ccc4c(c3)OCO4)CC2)cc1`, the inhibition is reported as 1.61%.
With `c1ccc(CSc2nnc(-c3ccco3)c(-c3ccco3)n2)cc1` the inhibition was 97% (active).
For `COc1cccc(-n2c(SCC(=O)NC3CCCCC3)nc3n[nH]c(C)c3c2=N)c1`, the inhibition was -20%.
`O=C(Cn1nnc(-c2ccccc2)n1)NCc1ccc2c(c1)OCO2` was tested, and the inhibition was -23.7%.
For `CN(c1ccccc1)c1ccc(/C=c2\s/c(=C(/C#N)C(=O)C(C)(C)C)n(Cc3ccco3)c2=O)cc1`, the inhibition was 71.8% (active).
`Cc1cc(Nc2ccccc2)n(C(=O)c2ccc(N)cc2)n1` showed an inhibition of -17.6%.
Compound `COc1cccc(NC(=O)CN(C)S(=O)(=O)c2ccc(C)cc2)c1` has an inhibition of -3.65%.
`NC(=O)Cn1c(=O)oc2ccccc21` was tested, and the inhibition was 96.3% (active).
`CC(Sc1nncs1)C(=O)NCc1ccc2c(c1)OCO2` (configuration not stated) showed an inhibition of -19.3%.
For `COc1ccccc1NC(=O)c1ccc(C)s1`, the inhibition was -6.32%.
With `Cc1ccc2[nH]c3c(c2c1)CN(C(=O)CN1CCN(c2ccccc2)CC1)CC3` the inhibition was -8.5%.
For `Cc1cnc(NC(=O)CSc2nnc(-c3ccccc3)n2Cc2ccccc2)s1`, the inhibition was -0.4%.
Compound `CCOC(=O)Cn1c(SC)nc2sc3c(c2c1=O)CC(C)(C)OC3` has an inhibition of -12.4%.
Work on `CCOc1ccccc1/C=c1\sc2nc(-c3ccco3)nn2c1=O` yielded an inhibition of 33.7%.
`O=c1cc(O)nc(SCc2ccccc2Cl)[nH]1` was tested, and the inhibition was -21.4%.
`COc1ccc(N2CCN(C(=O)CSc3nnc4ncccn34)CC2)cc1` was tested, and the inhibition was 2.76%.
`FC(F)(F)c1nnc2sc(-c3ccco3)nn12` was tested, and the inhibition was -2.16%.
In the case of `COc1ccc(OC)c2c(N)c(C#N)c(C(F)(F)C(F)(F)F)nc12`, the inhibition is reported as -3.29%.
`Cn1c(CNc2nc(-c3ccccc3)cs2)nnc1SCC(=O)c1ccccc1` gave an inhibition of -5.65%.
`Cc1cnc(NC(=O)CSc2nnc(-c3ccc(Cl)cc3Cl)n2N)s1` was tested, and the inhibition was 70.1% (active).
Compound `O=C(Nc1ccc(-c2nnc(-c3ccccc3)o2)cc1)C1CCCO1` (configuration not stated) has an inhibition of 4.33%.
In the case of `Fc1ccc(OCc2nn3c(Cn4nnc5ccccc54)nnc3s2)cc1`, the inhibition is reported as 77.8% (active).
With `CC(=O)c1c(N2CCOCC2)nc(=S)n(-c2cc(C)ccc2C)c1C` the inhibition was -1.2%.
For `COc1cc2[nH]c(=S)n(CCN3CCCCC3C)c(=O)c2cc1OC` (configuration not stated), the inhibition was -11%.
`COC(=O)C(C)Sc1nc2c(c(=O)n(C)c(=O)n2C)n1Cc1cccc(C)c1` (configuration not stated) gave an inhibition of 8.94%.
`Nc1scc(-c2ccncc2)c1Cl` showed an inhibition of -13.4%.
`CCOC(=O)c1c(NC(=O)CSc2nnc(Cc3csc(N)n3)n2C)sc(C)c1C` showed an inhibition of -19.7%.
Work on `COCc1cc(C)nc(Nc2cc(C)ccc2C)c1C#N` yielded an inhibition of -17%.
In the case of `COCC(=O)Nc1nnc(COc2ccccc2)s1`, the inhibition is reported as -3.37%.
`Cc1cc(C)nc(NC2=NCC(=O)N2c2ccc(Cl)cc2)n1` gave an inhibition of 4.35%.
For `CCOC(=O)CSc1nc2c(sc(=S)n2CCc2ccccc2)c(=O)n1Cc1ccco1`, the inhibition was 60.1% (active).
Compound `CC(=O)N1CCN(CCN=CC2=C(O)CC(C)(C)CC2=O)CC1` has an inhibition of -3.55%.
`Cc1nn2c3ccccc3nc2n(C)c1=O` was tested, and the inhibition was -8.5%.
For `CCOC(=O)Cn1c(N)c(C(=O)OC)sc1=S`, the inhibition was 56.2% (active).
`CC12CCC(C(=O)N(CCC#N)CCC#N)(CC1=O)C2(C)C` (configuration not stated) was tested, and the inhibition was -5.03%.
`O=C1c2cccnc2C(=O)N1Cc1cccs1` was tested, and the inhibition was -2.26%.
`CCSc1nc(=S)n(CC)c(C)c1C(C)=O` was tested, and the inhibition was -6.33%.
`CCOC(=O)c1sc(=S)n2c1[nH]c(=O)c1ccc(C(=O)OC)cc12` was tested, and the inhibition was 93.6% (active).
For `O=C(CN1C(=O)CCC1=O)Nc1ccc(S(=O)(=O)N2CCOCC2)cc1`, the inhibition was -11.6%.
In the case of `CCC(C)Sc1nc2c(c(=O)[nH]c(=O)n2C)n1CC(O)COc1cccc2ccccc12` (configuration not stated), the inhibition is reported as 76.5% (active).
In the case of `Cc1csc(NC(=O)NC2(C(F)(F)F)Oc3ccccc3O2)n1`, the inhibition is reported as 74.1% (active).
In the case of `CC(C)CC(=O)N=C1SC2CS(=O)(=O)CC2N1CCc1ccccc1` (configuration not stated), the inhibition is reported as -0.09%.
Work on `CCc1ccccc1NC(=O)CSc1nnc([C@@H](NC(=O)OC(C)(C)C)C(C)C)o1` yielded an inhibition of -2.47%.
Work on `COCCNC(=O)COc1ccc(C)c(C)c1` yielded an inhibition of -5.41%.
Work on `CC(=O)Nc1ccc(-c2nn3c(C)nnc3s2)cc1C` yielded an inhibition of -4.83%.
In the case of `Cc1cc(=O)n2nc(N3CCCC(C(=O)NCCC4=CCCCC4)C3)sc2n1` (configuration not stated), the inhibition is reported as -4.48%.
With `Cc1cccc(C(=O)Nc2ccc(CC(=O)O)cc2)c1` the inhibition was -3.58%.
`CCC1(C)N(O)C(C)(C)C(c2ccc(OC)cc2)=[N+]1[O-]` (configuration not stated) was tested, and the inhibition was -6.14%.
In the case of `Cc1cc(C)c2c(n1)nn1c(-n3ccnc3)cc(C)nc21`, the inhibition is reported as -11.4%.
Compound `CCOC(=O)N1CCN(CC(=O)n2c(C)c(C)c3ccccc32)CC1` has an inhibition of -3.69%.
In the case of `CC1CCc2c(sc(NC(=O)c3ccc(Cn4cc(Br)cn4)o3)c2C(N)=O)C1` (configuration not stated), the inhibition is reported as 88.6% (active).
Work on `COC(=O)c1cn(-c2ccccc2)nc1-c1cccnc1` yielded an inhibition of -35.4%.
`CN1CCN(C(=O)C2C3C=CC(C3)C2C(=O)O)CC1` (configuration not stated) gave an inhibition of 0.5%.
`CC(C)(C)c1ccc(C(=O)CSc2ncn[nH]2)cc1` was tested, and the inhibition was 82.3% (active).
In the case of `CC(C)(C)c1cc(C(=O)NCc2cccnc2)ccn1`, the inhibition is reported as 3.16%.
In the case of `COc1ccc(CNC(=O)c2cc3c(=O)n4ccccc4nc3n(CC3CCCO3)c2=N)cc1` (configuration not stated), the inhibition is reported as -18.1%.
For `Clc1ccccc1CSc1nnc(-c2ccco2)c(-c2ccco2)n1`, the inhibition was 55.3% (active).
`COC(=O)c1ccc2c(=O)n(CC3CCCO3)c(=S)[nH]c2c1` (configuration not stated) showed an inhibition of 0.2%.
In the case of `CCOC(=O)N1CCN(CC(=O)c2ccc3c(c2)CCN3)CC1`, the inhibition is reported as 75.5% (active).
In the case of `CCC(=O)Nc1cccc(NC(=O)CSc2nnc(-c3ccc(NS(C)(=O)=O)cc3)n2C)c1`, the inhibition is reported as -1.65%.
`CSc1ccc(-c2c(C#N)c(N)nc3c2c(C)nn3-c2ccccc2)cc1` showed an inhibition of -4.17%.
`CCC(CC)C(=O)Nc1cc(C(=O)OC)cc(C(=O)OC)c1` showed an inhibition of -9.62%.
`O=C(CCSCCc1ccccn1)Nc1nccs1` was tested, and the inhibition was -23.9%.
`COc1ccc(-c2nc(CS(=O)CC(=O)NCc3ccccn3)c(C)o2)cc1` (configuration not stated) gave an inhibition of 2.69%.
Work on `CCCSc1nc2c(c(=O)[nH]c(=O)n2C)n1CCc1ccccc1` yielded an inhibition of -11.9%.
Compound `COc1ccc(N2CCN(CCNC(=O)c3nnc(Cc4c(F)cccc4Cl)o3)CC2)cc1` has an inhibition of 4.44%.
`COc1nc(OC)nc(N(C)CCO)n1` was tested, and the inhibition was -8.92%.
Work on `Cc1ccc(C)n1-c1ccncc1` yielded an inhibition of -2.45%.
For `CCc1nc(Nc2ccc3nccnc3c2)c2oc3ccccc3c2n1`, the inhibition was -0.27%.
In the case of `CCn1c(=N)c(C(=O)NCCCOC)cc2c(=O)n3cccc(C)c3nc21`, the inhibition is reported as -13.1%.
`COC(=O)c1ccc(OC(=O)c2nn(C)cc2Cl)c(OC)c1` gave an inhibition of -6.66%.
`Cc1cc(C)c2c(n1)nn1c(N3CCN(c4cccc(Cl)c4)CC3)cc(C)nc21` showed an inhibition of 29.6%.
For `c1ccc(Cc2nn3c(Cn4cnc5ccccc54)nnc3s2)cc1`, the inhibition was 82.6% (active).
Compound `COc1ccc(C(=O)Nc2c(N)nc(SCC(=O)N3CCC(C)CC3)[nH]c2=O)cc1OC` has an inhibition of -4.95%.
For `CCCS(=O)(=O)N1CCCC(C(=O)NCCN2CCCCC2C)C1` (configuration not stated), the inhibition was -24.4%.
`CCCCC(=O)N1CC2(C)CN(C(=O)CCCC)CC(C)(C1)C2=O` was tested, and the inhibition was -4.52%.
In the case of `Cc1ccccc1NC(=O)c1ccccc1`, the inhibition is reported as -3.87%.
`COc1ccc(OC)c(NC(=O)Cn2c(=O)oc3ccccc32)c1` showed an inhibition of -1.94%.
`O=C(Nc1nccs1)C1CCCN1S(=O)(=O)c1cccc2cccnc12` (configuration not stated) gave an inhibition of -30.1%.
In the case of `O=C(Nc1ccc(-c2nnc(-c3ccccc3)o2)cc1)c1ccc(Br)o1`, the inhibition is reported as -4.57%.
With `O=C(CN1CCOCC1)Nc1c(-c2ccccc2)c2cc(Br)ccc2[nH]c1=O` the inhibition was 9.93%.
For `CCCCCn1c(SCCC(C)C)nc2c1c(=O)[nH]c(=O)n2C`, the inhibition was 54.8% (active).
Work on `CCOC(=O)CSc1nnc(CNC(=O)c2cccs2)n1-c1ccccc1` yielded an inhibition of -126%.
`CN(C)Cc1c(O)ccc2occ(C(O)c3ccccc3)c12` (configuration not stated) gave an inhibition of 2.07%.
